A number with no mark means an inactive call. Results filed as inconclusive are left out. A call without a number means that no potency is given here. Calls of active or inactive are those of the source. Calls follow the shape of the full dose curve.
molecular target: Acetylcholinesterase (Homo sapiens) (UniProt P22303); assay: Acetylcholinesterase (AChE) small molecule antagonists: enzyme-based qHTS assay (AID 1347397); settings: Potency: AChE enzyme activity inhibition; outcome: AChE enzyme activity inhibition; series mostly up to 115 µM; also: nearly all actives have a fitted effect of over 55% in size
Sequence (P22303 whole entry, looked up): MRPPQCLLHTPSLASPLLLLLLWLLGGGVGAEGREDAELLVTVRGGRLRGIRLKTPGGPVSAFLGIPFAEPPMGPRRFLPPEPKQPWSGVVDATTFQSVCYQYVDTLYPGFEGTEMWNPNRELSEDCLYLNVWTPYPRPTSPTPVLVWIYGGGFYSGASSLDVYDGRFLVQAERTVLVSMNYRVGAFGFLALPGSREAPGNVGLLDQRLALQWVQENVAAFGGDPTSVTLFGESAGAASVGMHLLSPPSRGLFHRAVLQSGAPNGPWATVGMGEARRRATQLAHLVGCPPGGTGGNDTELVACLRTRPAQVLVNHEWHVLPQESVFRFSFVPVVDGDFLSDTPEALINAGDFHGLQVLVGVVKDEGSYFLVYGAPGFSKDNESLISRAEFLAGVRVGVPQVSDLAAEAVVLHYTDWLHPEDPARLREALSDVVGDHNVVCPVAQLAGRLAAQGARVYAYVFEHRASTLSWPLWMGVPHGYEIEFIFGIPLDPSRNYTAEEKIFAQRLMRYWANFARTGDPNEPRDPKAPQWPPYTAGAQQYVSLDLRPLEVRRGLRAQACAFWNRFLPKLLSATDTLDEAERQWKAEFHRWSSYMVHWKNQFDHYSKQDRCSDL
Outline: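 Human recombinant acetylcholinesterase; substrate acetylthiocholine; thiocholine quantified with DTNB (colorimetric). Compound preincubation 30 min RT; reaction 10 min RT.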

Compound | Potency | outcome | activity change, negative = inhibition
Cc1ccc2ccc(Cl)cc2n1 | inactive | – | –
O[C@@H]([C@H](O)[C@H](O)CBr)[C@H](O)CBr | inactive | – | –
CO[C@@]1(NC(=O)CSC[C@@H](N)C(=O)O)C(=O)N2C(C(=O)O)=C(CSc3nnnn3C)CS[C@@H]21 | inactive | – | –
O=Cc1ccccc1[N+](=O)[O-] | inactive | – | –
Cc1ccc(Nc2c(F)cccc2Cl)c(CC(=O)O)c1 | inactive | – | –
COC(=O)CCCCC(CCSS/C(CCO)=C(\C)N(C=O)Cc1cnc(C)nc1N)SC(C)=O (stereo not given) | inactive | – | –
CN(C)C(=O)Nc1ccc(Cl)c(Cl)c1 | inactive | – | –
CCCc1ccc(OCC(=O)N2CCN(C(=O)COc3ccc(CCC)cc3OC)CC2)c(OC)c1 | inactive | – | –
CC(C)(CO)C(O)C(=O)NCCCO (stereo not given) | inactive | – | –
CCCCCCCCSCCO | inactive | – | –
Cc1ccc(Cl)cc1N | inactive | – | –
OC(Cn1cncn1)(Cn1cncn1)c1ccc(F)cc1F | inactive | – | –
Cc1ccc(C=O)cc1 | inactive | – | –
CCCc1ncc(C(=O)O)s1 | inactive | – | –
O=S(=O)(O)c1ccc(Cl)cc1 | inactive | – | –
c1ccc2c(c1)-c1cccc3c1c-2cc1ccccc13 | inactive | – | –
CCCCCCCCCCCCCC(=O)OCC | inactive | – | –
CN=C(NC#N)Nc1ccc(C2=NNC(=O)CC2C)cc1 (stereo not given) | inactive | – | –
CC[N+](CC)(CC(=O)Nc1c(C)cccc1C)Cc1ccccc1 (tested in a mixture with another compound) | inactive | – | –
COC(C)(C)CCO | inactive | – | –

Compound | Potency | outcome | activity change, negative = inhibition
CCCCOC(=O)C(C)OC(=O)CCC (stereo not given) | inactive | – | –
NC(N)=Nc1nc(CSCC/C(N)=N/S(N)(=O)=O)cs1 | inactive | – | –
O=C(O)CCNC(=O)c1ccccc1 | inactive | – | –
CC(=O)/C=C/C1C(C)=CCCC1(C)C (stereo not given) | inactive | – | –
N#CCC(=O)NN | inactive | – | –
CC12CCCC=C1C(=O)OC2=O (stereo not given) | inactive | – | –
CC(C)c1ccc(C(=O)N=C(N)N)cc1S(C)(=O)=O | – | inactive | –
CO[Si](CCCn1c(=O)n(CCC[Si](OC)(OC)OC)c(=O)n(CCC[Si](OC)(OC)OC)c1=O)(OC)OC | inactive | – | –
O=c1[nH]c(=O)c2[nH]c(=O)[nH]c2[nH]1 | – | – | 2.79% [at 10.5 µM]
CCC(C)(C)c1ccc(CC(C)CN2C[C@@H](C)O[C@@H](C)C2)cc1 (stereo not given in full) | inactive | – | –
COc1ccc(NC(C)=O)cc1N | inactive | – | –
C=CC(=O)N1CCOCC1 | inactive | – | –
CC1=CC(=O)CCC1 | inactive | – | –
CCN(CCO)c1cccc(C)c1 | inactive | – | –
CCCCCCCCCCCC(=O)OCC(O)CO (stereo not given) | inactive | – | –
ON=C1CCCCC1 | inactive | – | –
CC(C)OC(=O)CCC(=O)OC(C)C | inactive | – | –
CNC(=O)N(c1ccccc1)c1ccccc1 | inactive | – | –
O[Si](c1ccccc1)(c1ccccc1)c1ccccc1 | inactive | – | –
CC(C)=CCC/C(C)=C/CC/C(C)=C/CO | inactive | – | –

molecular target: Acetylcholinesterase (Homo sapiens) (UniProt P22303); assay: Acetylcholinesterase (AChE) small molecule antagonists: fluorescence cell-based qHTS assay (AID 1347398); settings: SH-SY5Y cells; Potency: AChE activity; outcome: AChE activity; series mostly up to 115 µM; also: nearly all actives have a fitted effect of over 50% in size; also: potency is read from the fitted curve at half-maximal effect
Outline: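 Thiocholine generated from acetylthiocholine by SH-SY5Y cell AChE is detected with Thiolite Green (Ex/Em 490/520 nm) after 40 min at room temperature, following 30 min compound pretreatment at 37 C.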

Compound | Potency | outcome | activity change, negative = inhibition
Cc1ccc2ccc(Cl)cc2n1 | inactive | – | –
O[C@@H]([C@H](O)[C@H](O)CBr)[C@H](O)CBr | inactive | – | –
CO[C@@]1(NC(=O)CSC[C@@H](N)C(=O)O)C(=O)N2C(C(=O)O)=C(CSc3nnnn3C)CS[C@@H]21 | inactive | – | –
O=Cc1ccccc1[N+](=O)[O-] | inactive | – | –
Cc1ccc(Nc2c(F)cccc2Cl)c(CC(=O)O)c1 | inactive | – | –
COC(=O)CCCCC(CCSS/C(CCO)=C(\C)N(C=O)Cc1cnc(C)nc1N)SC(C)=O (stereo not given) | inactive | – | –
CN(C)C(=O)Nc1ccc(Cl)c(Cl)c1 | inactive | – | –
CCCc1ccc(OCC(=O)N2CCN(C(=O)COc3ccc(CCC)cc3OC)CC2)c(OC)c1 | inactive | – | –
CC(C)(CO)C(O)C(=O)NCCCO (stereo not given) | inactive | – | –
CCCCCCCCSCCO | inactive | – | –
Cc1ccc(Cl)cc1N | inactive | – | –
OC(Cn1cncn1)(Cn1cncn1)c1ccc(F)cc1F | inactive | – | –
Cc1ccc(C=O)cc1 | inactive | – | –
CCCc1ncc(C(=O)O)s1 | inactive | – | –
O=S(=O)(O)c1ccc(Cl)cc1 | inactive | – | –
c1ccc2c(c1)-c1cccc3c1c-2cc1ccccc13 | inactive | – | –
CCCCCCCCCCCCCC(=O)OCC | inactive | – | –
CN=C(NC#N)Nc1ccc(C2=NNC(=O)CC2C)cc1 (stereo not given) | inactive | – | –
CC[N+](CC)(CC(=O)Nc1c(C)cccc1C)Cc1ccccc1 (tested in a mixture with another compound) | inactive | – | –
COC(C)(C)CCO | inactive | – | –

Compound | Potency | outcome | activity change, negative = inhibition
CCCCOC(=O)C(C)OC(=O)CCC (stereo not given) | inactive | – | –
NC(N)=Nc1nc(CSCC/C(N)=N/S(N)(=O)=O)cs1 | inactive | – | –
O=C(O)CCNC(=O)c1ccccc1 | inactive | – | –
CC(=O)/C=C/C1C(C)=CCCC1(C)C (stereo not given) | inactive | – | –
N#CCC(=O)NN | inactive | – | –
CC12CCCC=C1C(=O)OC2=O (stereo not given) | inactive | – | –
CC(C)c1ccc(C(=O)N=C(N)N)cc1S(C)(=O)=O | – | inactive | –
CO[Si](CCCn1c(=O)n(CCC[Si](OC)(OC)OC)c(=O)n(CCC[Si](OC)(OC)OC)c1=O)(OC)OC | inactive | – | –
O=c1[nH]c(=O)c2[nH]c(=O)[nH]c2[nH]1 | – | – | 6.44% [at 10.5 µM]
CCC(C)(C)c1ccc(CC(C)CN2C[C@@H](C)O[C@@H](C)C2)cc1 (stereo not given in full) | inactive | – | –
COc1ccc(NC(C)=O)cc1N | inactive | – | –
C=CC(=O)N1CCOCC1 | inactive | – | –
CC1=CC(=O)CCC1 | inactive | – | –
CCN(CCO)c1cccc(C)c1 | inactive | – | –
CCCCCCCCCCCC(=O)OCC(O)CO (stereo not given) | inactive | – | –
ON=C1CCCCC1 | inactive | – | –
CC(C)OC(=O)CCC(=O)OC(C)C | inactive | – | –
CNC(=O)N(c1ccccc1)c1ccccc1 | 35.7 µM (active) | – | –
O[Si](c1ccccc1)(c1ccccc1)c1ccccc1 | inactive | – | –
CC(C)=CCC/C(C)=C/CC/C(C)=C/CO | inactive | – | –
